ZTA DNA inh = counter-screen for EBNA-1 inhibitors: inhibitors of Epstein-Barr virus ZTA | ZTA-DNA binding, fluorescence polarization | 320,000 tested, 0.15% active | AID 2234 | inhibition, % at 11 µM; in the data active means inhibition above about 33%
Target sequence (P03206 whole entry, looked up): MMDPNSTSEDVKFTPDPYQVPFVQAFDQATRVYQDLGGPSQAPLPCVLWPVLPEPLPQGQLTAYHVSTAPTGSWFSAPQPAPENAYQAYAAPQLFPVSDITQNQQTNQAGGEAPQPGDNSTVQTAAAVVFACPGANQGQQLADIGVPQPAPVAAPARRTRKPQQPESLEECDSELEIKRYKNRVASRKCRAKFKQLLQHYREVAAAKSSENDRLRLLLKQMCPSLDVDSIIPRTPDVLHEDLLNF
Rpn11 block = blocks the human proteasome subunit Rpn11. human 26S proteasome, Ub4-pepOG fluorescence polarization; 20S core pre-blocked with epoxomicin. 360,000 tested, 0.59% active. O00487. AID 588493. inhibition, % at 20 µM;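 active means inhibition at 20 µM, scaled to each plate's controls, above about 33%, limit read from the data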
EBNA-1 inh = blocks EBNA-1 binding to DNA; AID 1950; 300,000 tested, 0.34% active; EBNA-1 DNA binding, fluorescence polarization; inhibition, % at 14.8 µM; in the data active means inhibition above about 28%
dFosB act-1 = enhances mouse delta FosB homodimer DNA binding | purified delta FosB, TAMRA-CDK5 oligo fluorescence polarization; percent of positive-control signal above neutral wells | activation, % at 25 µM | 340,000 tested, 0.99% active | AID 493131;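 active means mean activation above about 17%, with every replicate also reaching it, limit read from the data, passing the limit was not always enough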
GRIN3A LBD mod = NR3A (human) ligand-binding domain modulation | AID 1259313 | 340,000 tested, 2.5% active | Tm shift relative to glycine control, % at 25 µM | NR3A LBD differential scanning fluorimetry, Tm shift; 0% = protein alone, 100% = glycine-bound protein;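 active means melting temperature shift of at least 10% of the positive control shift, at one fixed dose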
TPT1 inh = blocks Candida albicans tRNA 2'-phosphotransferase | recombinant caTPT1, FP RNA substrate dephosphorylation | 300,000 tested, 0.81% active | inhibition, % at 5 µM;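 active means inhibition above the mean of all tested compounds plus 3 SD, set per screening campaign, cut at about 24% in these data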
dFosB act-2 = delta FosB (mouse) homodimer activation; shares compounds with dFosB act-1; purified delta FosB, TAMRA-CDK5 oligo fluorescence polarization; normalised: neutral wells 0, positive control 100; activation, % at 24.9 µM; 2,400 tested, under 10 active;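 active means highest replicate activation at or above 34% and every replicate reaching that threshold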;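 further: higher polarization means more probe DNA bound by delta FosB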
Large screens that a line does not name were inactive (follow-up assays come after a bar, where shown). The list is not random: actives were taken first. Their share in the collection is about 4.5%.

COc1cc2c(cc1OC)C(c1ccc(-c3ccc(Cl)cc3Cl)o1)=NCC2	dFosB act-1 34 | dFosB act-2 inactive
CCOc1ccc(NC(=O)CN2C(=O)CSc3ccc(S(=O)(=O)N4CCCC4)cc32)cc1	none
CCn1cc(C(=O)Nc2ccc(OC)c(S(=O)(=O)N3CCCCC3)c2)c(=O)c2ccc(C)nc21	none
Cc1cc(NC(=O)Cn2c(=O)n(Cc3ccccc3)c(=O)c3ccccc32)no1	dFosB act-1 52 | dFosB act-2 inactive
CCOc1cc(/C=C(/C#N)c2nc3ccccc3[nH]2)ccc1Oc1ccc([N+](=O)[O-])cn1	dFosB act-1 49.6 | dFosB act-2 inactive
Cc1ccc2nc(N/N=C/c3ccccc3C#N)nc(-c3ccccc3)c2c1	none
Cc1cc(Nc2ccccc2)n(-c2ccccc2)n1	none
Oc1ccccc1-c1ccn[nH]1	none (no result: ZTA DNA inh, EBNA-1 inh, TPT1 inh)
CSc1nnc(-c2ccc(Cl)cc2Cl)o1	none
Nn1c(SCC(=O)Nc2ccc3c(c2)OCO3)nnc1-c1ccccc1	none
O=C(Nc1ccc(Br)cc1)c1ccc(Br)c(S(=O)(=O)Nc2cccnc2)c1	dFosB act-1 28 | dFosB act-2 inactive
COc1ccc(NS(=O)(=O)c2cccc(C(=O)OCC(=O)Nc3cc(C)on3)c2)cc1	dFosB act-1 20 | dFosB act-2 inactive
COc1ccc(COn2nnc3ccc(S(=O)(=O)N4CCOCC4)cc32)cc1F	none
Cc1cccc(-c2noc(C(C)NC(=O)c3ccco3)n2)c1 (stereo unspecified)	none
COc1ccc(N(CC(O)CN2CCOCC2)S(=O)(=O)c2ccccc2)cc1 (stereo unspecified)	none
CC(OC(=O)c1cc(-c2cccnc2)nc2ccccc12)C(=O)Nc1ccc2ccccc2c1 (stereo unspecified)	dFosB act-1 44 | dFosB act-2 inactive
Cc1cc(N2CCN(C(=O)Nc3ccc(F)cc3F)CC2)c2ccccc2n1	none
O=C(N/N=C/c1cccc2nccnc12)c1ccccc1O	dFosB act-1 23 | dFosB act-2 inactive
CCOc1ccc(C(=O)NCCC2=CCCCC2)cc1OCC	none
Cc1ccccc1NC(=O)Cc1nnc(NC(=O)Nc2ccccc2F)s1	dFosB act-1 52.2 | dFosB act-2 inactive
O=C(Cn1nnc(-c2ccccc2)n1)NNC(=O)c1ccc(Br)cc1	dFosB act-1 36 | dFosB act-2 inactive
COc1ccccc1C(=O)OCC(=O)NC1CCCC1	none
COc1ccc(/C=N\NC(=O)c2ccc(-c3ccccc3)cc2)cc1COC(C)=O	dFosB act-1 34 | dFosB act-2 inactive
CCOc1ccc2nc(NC3=NC(C)(C)C=C(C)N3)nc(C)c2c1	dFosB act-1 23 | dFosB act-2 inactive
CCOCCCNC(=O)C1(O)c2cc(Br)ccc2NC(=O)N1c1cccc(OC)c1 (stereo unspecified)	none
COc1cc(NC(=O)c2cc(S(=O)(=O)N3CCCCC3)c[nH]2)cc(OC)c1	dFosB act-1 100 | dFosB act-2 inactive
CCOc1ccccc1CNC(=O)C1CCN(c2nnc(C)c3c(C)n(-c4ccc(C)cc4)nc23)CC1	dFosB act-1 85.3 | dFosB act-2 inactive
O=C(Nc1cc(N2CCOCC2)ncn1)NC1(C(F)(F)F)Oc2ccccc2O1	dFosB act-1 33 | dFosB act-2 inactive
Cc1cc(C)c(OCC(=O)Nc2ccc(NC(=O)c3ccco3)cc2)c([N+](=O)[O-])c1	dFosB act-1 18 | dFosB act-2 inactive
CCOC(=O)c1cc(-c2ccccc2)sc1NC(=O)COC(=O)c1cccc(S(N)(=O)=O)c1	EBNA-1 inh 77, dFosB act-1 24 | dFosB act-2 inactive
O=C(Nc1ccc(F)cc1)c1nsc(Cl)c1Cl	none
CC1CCCC(NC(=O)CN2C(=O)c3cccnc3Oc3ccc(Cl)cc32)C1C (stereo unspecified)	none

Assay outcomes from PubChem BioAssay.
